# Several values for one entry are separate records, joined by “and”; a condition that tells them apart may be missing. Identical values can stand only once. Records with an inconclusive call do not appear. Activity calls are given as the source filed them. Unless noted, calls follow the shape of the dose curve; as a rule, active = well fitted curve in the direction sought with a large enough effect; inconclusive = small, poorly fitted or top-dose-only effect, or another doubt; inactive = no such curve, though single readings can be large; an effect the other way counts as inactive or inconclusive.
# Tests used:
# [1] = target: Retinoic acid receptor RXR-alpha (Homo sapiens) (UniProt P19793); assay: qHTS assay for small molecule agonists of retinoid X receptor alpha signaling (AID 588544; calls by dose curve;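 also: 0% = DMSO basal wells and 100% = reference agonist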)
# [2] = target: Thyroid hormone receptor beta (Homo sapiens) (UniProt P10828); assay: qHTS assay for small molecule agonists of thyroid hormone receptor beta signaling (AID 588545; calls by dose curve;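 also: 0% = DMSO only and 100% = 10 nM T3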)
# Procedure, shortened: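 Compounds were tested as agonists in TR-UAS-bla-GripTite HEK 293 cells. After 18 hrs at 37 C, CCF4 substrate was added and fluorescence read after 2 hrs at room temperature.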
# [3] = qHTS assay for small molecule antagonists of retinoid X receptor alpha signaling (AID 588546; active = well fitted inhibition curve with a large enough effect in the signal ratio, with a control signal flat, not every such curve was filed as active; the % refers to the signal ratio;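 also: cells stimulated with 9-cis-retinoic acid as agonist; % is scaled to controls: 0 for no effect and ±100 for the full control effect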); conditions: HEK293T RXRa-UAS-bla, beta-lactamase ratio, antagonist mode; measured here: W530 green channel, cytotoxicity proxy
# Procedure, shortened: (§1)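 Beta-lactamase reporter inhibition, read as CCF4 fluorescence ratio (ex 405, em 460/530 nm) after 2 h at RT. HEK293T UAS-bla cells, 2500/well, were stimulated with 9-cis-RA at 500 or 100 nM final alongside test compound for 18 h at 37 C.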
# [4] = target: Retinoic acid receptor RXR-alpha (Homo sapiens) (UniProt P19793); assay: as above; conditions: HEK293T RXRa-UAS-bla, beta-lactamase ratio, antagonist mode
# Procedure, shortened: as §1
# [5] = target: Thyroid hormone receptor beta (Homo sapiens) (UniProt P10828); assay: qHTS assay for small molecule antagonists of thyroid hormone receptor beta signaling (AID 588547; active = well fitted inhibition curve with a large enough effect in the signal ratio, with a control signal flat, not every such curve was filed as active; the % refers to the signal ratio;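 also: cells stimulated with 0.4 nM T3 agonist during compound exposure; series mostly up to about 77 µM; % is scaled to controls: 0 for no effect and ±100 for the full control effect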); conditions: TR-UAS-bla HEK293, beta-lactamase ratio, antagonist mode, 18 h
# Procedure, shortened: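 TR-UAS-bla GripTite HEK293 cells in 2% charcoal/dextran FBS medium were preincubated 4 h at 37 C, given compound (0.59 nM to 92 uM) plus 0.4 nM T3 (final) for 18 h, then CCF4 for 2 h at RT; Hill fit gave IC50.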
# [6] = qHTS assay for small molecule agonists of the antioxidant response element (ARE) signaling pathway (AID 651741; active = well fitted activation curve with a large enough effect in the signal ratio; the % refers to the signal ratio; also: % of control where 0% means no effect)
# Procedure, shortened: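 Beta-lactamase reporter expression driven by the antioxidant response element in HepG2 cells was detected by fluorescence with LiveBLAzer B/G FRET substrate (2 h, room temperature) following 16 h compound treatment at 37 C.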
# [7] = qHTS assay for small molecule activators of the p53 signaling pathway (AID 651743; active = well fitted activation curve with a large enough effect in the signal ratio, not every such curve was filed as active; the % refers to the signal ratio; also: series mostly up to about 92 µM; % of control where 0% means no effect); conditions: HCT-116 p53RE-bla, beta-lactamase FRET ratio, 16 h; activation: stronger effect = higher value
# Procedure, shortened: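 Here HCT-116 cells with an integrated p53-responsive beta-lactamase gene were incubated with compounds (16 hours, 37 C) after a 5-hour plating period; beta-lactamase activity was detected as fluorescence intensity via B/G FRET substrate.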
# [8] = qHTS assay for small molecule activators of the nuclear factor-kappa B (NF-kB) signaling pathway (AID 651749; active = well fitted activation curve with a large enough effect in the signal ratio; the % refers to the signal ratio; also: series mostly up to about 77 µM; % of control where 0% means no effect); conditions: NF-kB-bla ME-180 cells, beta-lactamase FRET ratio, 16 h; activation: stronger effect = higher value
# Procedure, shortened: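 Beta-lactamase reporter expression, controlled by NF-kB response elements in ME-180 cells, was quantified fluorometrically via FRET disruption; cells at 2,000/well had been incubated with 23 nL test compound for 16 hr.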
# [9] = qHTS assay for environmental chemicals that activate the Aryl hydrocarbon Receptor (AhR) signaling pathway (AID 651777); conditions: 1A2-DRE human hepatoma cells, luciferase, 24 h; activation: stronger effect = higher value; also: % of control where 0% means no effect; nearly all actives have a fitted effect of over 15% in size
# Procedure, shortened: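 Induction of CYP1A2 transcription through AhR is detected by luciferase in 1A2-DRE hepatoma cells. Compounds or DMSO act for 24 hr at 37 C before a 30 min One-Glo step at room temperature.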
# [10] = target: Peroxisome proliferator-activated receptor alpha (Homo sapiens) (UniProt Q07869); assay: qHTS assay for small molecule agonists of the peroxisome proliferator-activated receptor alpha (PPARalpha) signaling pathway (AID 651778); conditions: PathHunter PPARalpha complementation, chemiluminescence, 6 h; stronger effect = higher value; also: % of control where 0% means no effect
# Procedure, shortened: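 Cells plated at 2,000/well and held overnight at 37 C, 5% CO2, then compound added by pin tool for 6 hr; after PathHunter detection reagent and 60 min at room temperature, chemiluminescence from enzyme complementation was read.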
# [11] = qHTS assay for small molecule agonists of the antioxidant response element (ARE) signaling pathway measured by Nrf2-dependant transcriptional activity (AID 720636; active = well fitted curve in the direction sought with a large enough effect in the repeat runs; an effect the other way counts as inactive or inconclusive; also: % of control where 0% means no effect)
# Procedure, shortened: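 We exposed ARE-luc HepG2 cells, seeded in assay medium with 1% dialyzed FBS and allowed 6 hr to adhere, to test compounds overnight (16 hr, 37 C) before measuring luciferase with ONE-Glo.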
# [12] = qHTS assay for small molecule agonists of the antioxidant response element (ARE) signaling pathway measured by Nrf2-dependant transcriptional activity - cell viability counter screen (AID 720653; active = well fitted curve in the direction sought with a large enough effect in the repeat runs; an effect the other way counts as inactive or inconclusive; also: % is scaled to controls: 0 for no effect and ±100 for the full control effect); conditions: ARE-bla HepG2 viability, CellTiter-Glo ATP luminescence, 16 h; stronger effect = lower value
# Procedure, shortened: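 ARE-bla HepG2 cells (2,000/well) rested 5 hrs at 37C/5% CO2, then exposed to compounds in DMSO for 16 hrs. Viability was read in the same wells as intracellular ATP by luminescence, 30 min at room temperature after reagent addition.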
# [13] = qHTS assay for cell viability of HEK293 cells (AID 743288); conditions: ATP luminescence (CellTiter-Glo), 18 h; max response: stronger effect = lower value; also: % is scaled to controls: 0 for no effect and ±100 for the full control effect; nearly all actives have a fitted effect of over 50% in size
# Procedure, shortened: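 Viable-cell counts were inferred from luciferase-based ATP content in HEK293 cells seeded at 2,000/well, pre-incubated ≥5 h, then dosed with DMSO-solubilised compounds for 18 h at 37 C.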
# [14] = qHTS assay for cell viability of the p53RE-bla HCT-116 cell line (AID 743292); also: % is scaled to controls: 0 for no effect and ±100 for the full control effect; nearly all actives have a fitted effect of over 55% in size
# Procedure, shortened: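 In this qHTS counter-screen, metabolically competent p53RE-bla HCT-116 cells were counted via their ATP content. Compounds were applied for 16 h at 37 C and luciferase-coupled luminescence was measured.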
# [15] = target: Nuclear receptor subfamily 1 group I member 2 (Rattus norvegicus) (UniProt Q9R1A7); assay: qHTS assay for small molecule activators of the rat pregnane X receptor (rPXR) signaling pathway (AID 651751; call rule not given here; also: 0% is about no effect); conditions: rPXR reporter cells, luciferase (One-Glo), 24 h
# [16] = qHTS assay for small molecule activators of the human pregnane X receptor (PXR) signaling pathway (AID 720659; call rule not given here; also: 0% is about no effect)
# Sequence of Thyroid hormone receptor beta (Homo sapiens) (P10828 whole entry, looked up): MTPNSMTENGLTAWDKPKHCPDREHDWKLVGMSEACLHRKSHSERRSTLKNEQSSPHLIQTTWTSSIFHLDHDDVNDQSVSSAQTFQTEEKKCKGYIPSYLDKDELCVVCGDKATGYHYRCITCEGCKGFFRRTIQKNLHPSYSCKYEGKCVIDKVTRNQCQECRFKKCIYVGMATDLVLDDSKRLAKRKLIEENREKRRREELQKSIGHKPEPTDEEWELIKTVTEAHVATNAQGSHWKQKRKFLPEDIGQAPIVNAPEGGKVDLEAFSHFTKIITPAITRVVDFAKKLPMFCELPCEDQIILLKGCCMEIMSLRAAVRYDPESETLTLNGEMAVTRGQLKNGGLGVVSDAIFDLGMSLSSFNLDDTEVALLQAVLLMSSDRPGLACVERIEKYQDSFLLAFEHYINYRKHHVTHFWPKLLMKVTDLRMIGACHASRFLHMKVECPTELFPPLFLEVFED
# Sequence of Retinoic acid receptor RXR-alpha (Homo sapiens) (P19793 whole entry, looked up): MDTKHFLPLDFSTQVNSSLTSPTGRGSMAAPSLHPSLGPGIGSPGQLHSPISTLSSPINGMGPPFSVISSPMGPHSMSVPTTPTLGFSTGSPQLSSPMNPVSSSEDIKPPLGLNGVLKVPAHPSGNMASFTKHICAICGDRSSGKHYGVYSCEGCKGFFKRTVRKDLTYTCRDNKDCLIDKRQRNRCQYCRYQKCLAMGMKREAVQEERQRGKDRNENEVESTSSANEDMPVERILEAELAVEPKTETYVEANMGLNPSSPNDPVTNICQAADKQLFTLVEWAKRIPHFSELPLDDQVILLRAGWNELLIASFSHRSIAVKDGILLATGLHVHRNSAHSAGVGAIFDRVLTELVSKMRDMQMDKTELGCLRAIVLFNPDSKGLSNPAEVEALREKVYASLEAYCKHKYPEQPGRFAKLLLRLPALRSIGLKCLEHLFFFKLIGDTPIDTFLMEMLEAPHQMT
# Sequence of Peroxisome proliferator-activated receptor alpha (Homo sapiens) (Q07869 whole entry, looked up): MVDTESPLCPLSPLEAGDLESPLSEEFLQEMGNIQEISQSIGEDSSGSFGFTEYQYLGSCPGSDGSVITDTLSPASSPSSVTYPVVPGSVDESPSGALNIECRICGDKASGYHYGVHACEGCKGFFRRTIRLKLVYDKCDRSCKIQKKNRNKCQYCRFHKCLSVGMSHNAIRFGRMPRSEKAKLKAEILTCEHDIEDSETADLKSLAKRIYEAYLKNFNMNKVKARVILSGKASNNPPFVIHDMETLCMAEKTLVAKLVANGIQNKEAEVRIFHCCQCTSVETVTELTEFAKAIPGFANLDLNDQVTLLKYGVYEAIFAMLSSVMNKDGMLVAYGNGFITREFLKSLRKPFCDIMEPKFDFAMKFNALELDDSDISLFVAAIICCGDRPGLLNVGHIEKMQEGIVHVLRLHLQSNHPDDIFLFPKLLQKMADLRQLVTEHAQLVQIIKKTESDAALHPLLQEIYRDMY
# Sequence of Nuclear receptor subfamily 1 group I member 2 (Rattus norvegicus) (Q9R1A7 whole entry, looked up): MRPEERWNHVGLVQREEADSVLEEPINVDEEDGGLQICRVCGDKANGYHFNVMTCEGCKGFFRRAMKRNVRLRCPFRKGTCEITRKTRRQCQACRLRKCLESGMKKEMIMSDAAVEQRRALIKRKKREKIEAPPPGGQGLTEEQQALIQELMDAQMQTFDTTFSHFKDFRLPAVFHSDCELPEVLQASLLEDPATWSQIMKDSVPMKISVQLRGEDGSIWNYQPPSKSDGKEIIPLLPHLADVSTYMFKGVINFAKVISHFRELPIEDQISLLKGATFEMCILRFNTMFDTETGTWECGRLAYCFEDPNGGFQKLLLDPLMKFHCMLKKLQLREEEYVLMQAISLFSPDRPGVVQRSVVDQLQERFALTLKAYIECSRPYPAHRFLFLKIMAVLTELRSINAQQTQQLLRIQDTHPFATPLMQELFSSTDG
smiles,measurement,setting,value
COP(N)(=O)SC (stereo unspecified),Potency,[1],inactive
same,outcome,[2],inactive
same,max response,[3],-17.3% and -16.5%
same,max response,[4],-4.89% (inactive) and -18.9% (inactive)
same,activity change % (negative = inhibition),[5],12.1% (inactive) and -8.42% (inactive)
same,Potency,[6],inactive
same,activation,[7],0.404% (inactive) and 2.15% (inactive)
same,activation,[8],0.304% (inactive) and 1.6% (inactive)
same,activation,[9],-0.0851% (inactive) and 1.26% (inactive)
same,max response,[10],-4.83% (inactive) and -1.06% (inactive)
same,outcome,[11],inactive
same,max response,[12],9.18% (inactive) and -6.05% (inactive)
same,max response,[13],-4.36% (inactive) and -1.51% (inactive)
same,Potency,[14],inactive
same,max response,[15],-2.32% (inactive) and -2.07% (inactive)
same,outcome,[16],inactive
